Screens deposited in PubChem BioAssay by National Center for Advancing Translational Sciences (NCATS).
Tau fibril FP = tau fibrillization inhibition (FP) | AID 1468 | Potency, µM (titrated, usually from 57.7 µM), most hits filed as inhibitors | P10636 | actives 0.39% (n = 280,000) | K18 P301L tau heparin fibrillization, Alexa594 FP, 6 h; also: nearly all actives have a fitted effect of over 55% in size
Target sequence (P10636 561-689 P618L limits assumed): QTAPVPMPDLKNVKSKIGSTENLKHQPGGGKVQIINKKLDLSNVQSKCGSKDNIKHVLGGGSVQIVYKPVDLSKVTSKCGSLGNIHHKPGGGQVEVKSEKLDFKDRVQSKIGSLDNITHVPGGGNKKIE
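Quantitative HTS format: compounds meet 15 uM recombinant K18 P301L tau and Alexa 594-tau tracer in 100 mM sodium acetate pH 7; 20 uM heparin triggers fibrillization at 37 C over 6 hr; FP gives the signal.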
Tau ThT inhib = tau fibrillization inhibition (ThT binding); P10636; recombinant tau K18 P301L, heparin-induced fibrillization, ThT fluorescence; Potency, µM (top dose mostly 57.4 µM), hits mostly inhibitors; actives 2.1% (n = 270,000); AID 1460; also: nearly all actives have a fitted effect of over 55% in size
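Fibril formation assay: tau K18 P301L at 15 uM with trace Alexa 594 label, heparin inducer 20 uM, pH 7 sodium acetate buffer, 37 C for 6 hr; endpoint ThT signal.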
FBPA coupling cs = counter-screen for Giardia aldolase inhibitors: coupling enzyme system | activity change, negative = inhibition, % at 58.2 µM, hits read low | actives 0.67% (n = 290,000) | coupling enzyme system counterscreen, AmpLite Red fluorescence | AID 2472; in the data active = activity change below about -30%
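Fluorescence at 525 nm excitation and 598 nm emission measured inhibition of the coupled detection system without aldolase. Compounds (at 57.5 uM final) were preincubated 10 min at room temperature with coupling enzyme reagent before a 20 min substrate/AmpLite Red step.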
Sfp PPTase inh = inhibitors of Bacillus subtilis Sfp phosphopantetheinyl transferase | Potency, µM, actives largely listed as inhibitors | AID 1490 | actives 3.5% (n = 310,000) | Q9F4F7 | Biochemical Sfp PPTase activity, qHTS;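 also: the enzyme is Sfp with the accession as filed and its product quenches rhodamine fluorescence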
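Step 1, compound plus 15 nM Sfp-PPTase, 15 min, room temperature. Step 2, add rhodamine-CoA (5 uM) and BHQ-2-YbbR (12.5 uM). Step 3, read 525/598 nm fluorescence at 0 and 30 min.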
Tau fluor cs = counter-screen for tau fibril formation inhibitors | tau K18 P301L Alexa594 fluorescence, heparin fibrillization | Potency, µM (series often up to 57.7 µM) | actives 0.93% (n = 280,000); also: nearly all actives have a fitted effect of over 55% in size
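Human tau K18 P301L (15 uM unlabeled, 0.24 uM Alexa 594-labeled) in 100 mM sodium acetate pH 7 with 20 uM heparin, 6 hr at 37 C. ThT 30 uM added, 1 hr ambient; Alexa 594 FP and total fluorescence read at 555/632 nm.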
Large screens that a line does not name were inactive; [ ] = another dose, or the depositor's remark. This is a sample that favours compounds with a hit; in the whole collection about 5.2% have one here. Unless noted, calls follow the shape of the dose curve; as a rule, active = well fitted curve in the direction sought with a large enough effect; inconclusive = small, poorly fitted or top-dose-only effect, or another doubt; inactive = no such curve, though single readings can be large; an effect the other way counts as inactive or inconclusive.

C=CCn1c(SCC(=O)NCCOC)nc2scc(-c3ccco3)c2c1=O	Tau fibril FP 16µM, Tau ThT inhib 22µM, Sfp PPTase inh 10µM
CCN1CCc2nc3sc(C(=O)Nc4cccnc4Cl)c(N)c3cc2C1	none (no result: Tau fibril FP, Tau ThT inhib, FBPA coupling cs, Tau fluor cs)
Nc1sc2c(c1C(=O)c1ccccc1)CCCC2	Tau ThT inhib inconclusive, Sfp PPTase inh 50µM, Tau fluor cs inconclusive
NNc1nc2ccc(Cl)cc2s1	Tau fibril FP inconclusive, Tau ThT inhib 22µM, Tau fluor cs 14µM[quencher]
CC(=O)c1c(O)cccc1O	Sfp PPTase inh 25µM (no result: Tau fibril FP, Tau ThT inhib, Tau fluor cs)
COc1cc(-c2ccc(N=Nc3ccc4c(S(=O)(=O)O)cc(S(=O)(=O)O)c(N)c4c3O)c(OC)c2)ccc1N=Nc1ccc2c(S(=O)(=O)O)cc(S(=O)(=O)O)c(N)c2c1O	Tau fibril FP 2.82µM, Tau ThT inhib 1.58µM, FBPA coupling cs -56.7, Sfp PPTase inh 3.98µM, Tau fluor cs 1µM[quencher]
O=C(CSCc1cc(=O)c2ccccc2[nH]1)Nc1cccc(C(F)(F)F)c1	none (no result: FBPA coupling cs, Sfp PPTase inh)
CCc1ccc(Nc2ccc(C(N)=O)cc2[N+](=O)[O-])cc1	Tau ThT inhib 13µM, Tau fluor cs inconclusive
CCCCC(=O)NC(=S)Nc1c(C)cc(Br)cc1C	Sfp PPTase inh 35µM
Cc1cc(N2CCCCC2)nc2ccc(NC(=O)/C=C/c3ccccc3Cl)cc12	Tau ThT inhib 4.47µM, Tau fluor cs 10µM[quencher] (no result: FBPA coupling cs, Sfp PPTase inh)
CCCCNC(=O)CSc1nc2ccc(N3CCOCC3)cc2c(=O)n1Cc1ccc(OC)cc1	Tau ThT inhib inconclusive, FBPA coupling cs -31
O=C1OC(c2ccccc2)=C/C1=C/c1cccs1	Tau fibril FP inconclusive, Tau ThT inhib 3.2µM, Sfp PPTase inh 50µM, Tau fluor cs inconclusive
N=C1S/C(=C\c2ccco2)C(=O)N1c1nccs1	Tau ThT inhib 15.8µM, Sfp PPTase inh inconclusive
N#Cc1c(SCC(N)=O)nsc1SCc1ccc(Cl)cc1	none
Cc1cc(N/N=C/c2ccc([N+](=O)[O-])o2)nc2ccccc12	Tau ThT inhib 1.6µM, Tau fluor cs inconclusive
O=[N+]([O-])c1ccc(Cl)c(/C=N/N2CCN(c3ccccc3)CC2)c1	Tau ThT inhib inconclusive, Tau fluor cs inconclusive
CN1CCN(/C=N/c2sc3c(c2C#N)CCCCC3)CC1	none
Cc1cc(O)c(C(=O)c2cnc3c(c2)COc2ccccc2-3)cc1Cl	Tau fluor cs inconclusive (no result: FBPA coupling cs, Sfp PPTase inh)
O=C(/C=C/Nc1ccccc1C(=O)O)c1cccs1	Tau ThT inhib inconclusive
Cn1nnc2sc3c(c2c1=O)CCCC3	Sfp PPTase inh 50µM
CCc1ccc2[nH]c(=O)c(CN(CCN(CC)CC)C(=S)NCc3ccco3)cc2c1	Sfp PPTase inh 79µM
Cc1ccc(C)c(NC(=S)Nc2cccc3cnccc23)c1	Tau fibril FP inconclusive, Tau ThT inhib inconclusive, FBPA coupling cs -37, Sfp PPTase inh 32µM
c1csc(-c2nn3c(Cn4nnc5ccccc54)nnc3s2)c1	none
CN1CCN(/N=C/c2ccc(-c3ccc([N+](=O)[O-])cc3Cl)o2)CC1	Tau ThT inhib 11µM, Tau fluor cs inconclusive
CCOC(=O)c1c(-c2ccc(C)o2)csc1NC(=S)NC(=O)c1cccs1	Tau fibril FP inconclusive, Tau ThT inhib inconclusive, Sfp PPTase inh inconclusive, Tau fluor cs inconclusive
COC(=O)c1sc2nc3c(cc2c1N)COC(C)(C)C3	Sfp PPTase inh inconclusive
CCOc1ccc(NC(=O)CSc2oc(-c3ccc(C)cc3)nc2S(=O)(=O)c2ccc(C)cc2)cc1	Tau fluor cs inconclusive (no result: FBPA coupling cs, Sfp PPTase inh)
CCCCC[n+]1ccn(-c2nc3ccccc3nc2[N-]S(=O)(=O)c2ccc(C)cc2)c1	Sfp PPTase inh 56µM (no result: FBPA coupling cs)
CCCc1nn2c(=O)cc(COC(=O)c3ccccc3NC(=O)c3ccc(Cl)cc3)nc2s1	none (no result: FBPA coupling cs, Sfp PPTase inh)
O=C1Nc2ccc(F)cc2C12Nc1ccccc1-c1nnc(SCc3ccccc3F)nc1O2 (stereo not drawn)	Tau fibril FP inconclusive, Tau ThT inhib 25µM, Tau fluor cs inconclusive
Cc1ccc(-c2nnc(Nc3ccc(C(N)=O)cc3)c3ccccc23)cc1S(=O)(=O)N1CCCCC1	Tau fibril FP 28µM, Tau fluor cs inconclusive (no result: FBPA coupling cs, Sfp PPTase inh)
Fc1ccc2nc(Nc3ccccc3)sc2c1	Tau fluor cs inconclusive
COc1ccc2[nH]cc(CCN=C(NC(=O)c3ccccc3F)Nc3nc(C)cc(C)n3)c2c1	Tau fluor cs inconclusive (no result: FBPA coupling cs, Sfp PPTase inh)
Cc1c(NS(=O)(=O)c2cccs2)cccc1-c1nc2cccnc2s1	Tau fluor cs inconclusive
